# Assays:
# Experiment in all cases: protein-binding microarray (PBM); PBM: ~300 nM protein, 6 mM HEPES pH 7.8, 80 mM KCl, 0.5 mM EDTA, 0.5 mM EGTA, 6% glycerol, 35 ng/ul poly-dIdC, 1% milk, 1 h, room temperature; Ap Aiptasia and Nv Nematostella (sea anemones) / Co Capsaspora / Aq Amphimedon (sponge) / Dm Drosophila / Hu human; RHD is the Rel homology domain; high values mean tight binding
# Conditions in all cases: dsDNA, one strand shown
# [1] = target: T1, GST-Ap-NF-kB RHD (Exaiptasia pallida (Aiptasia), UniProt A0A913YAJ5 2-422)
# T1 sequence: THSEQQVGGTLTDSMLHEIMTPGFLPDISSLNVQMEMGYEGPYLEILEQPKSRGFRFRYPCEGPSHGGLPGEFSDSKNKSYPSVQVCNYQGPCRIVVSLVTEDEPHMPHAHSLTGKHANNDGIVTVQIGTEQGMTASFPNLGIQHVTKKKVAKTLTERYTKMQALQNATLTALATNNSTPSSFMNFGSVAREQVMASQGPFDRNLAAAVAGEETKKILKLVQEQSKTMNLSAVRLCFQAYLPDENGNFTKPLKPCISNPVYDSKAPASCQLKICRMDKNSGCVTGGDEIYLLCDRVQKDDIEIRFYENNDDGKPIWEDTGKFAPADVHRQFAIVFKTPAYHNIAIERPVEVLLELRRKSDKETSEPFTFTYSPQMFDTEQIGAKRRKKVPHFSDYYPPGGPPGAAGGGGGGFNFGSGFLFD
# [2] = target: T2, GST-Nv-NF-kB (Cys allele) (Nematostella vectensis, UniProt E5G601 2-411)
# T2 sequence: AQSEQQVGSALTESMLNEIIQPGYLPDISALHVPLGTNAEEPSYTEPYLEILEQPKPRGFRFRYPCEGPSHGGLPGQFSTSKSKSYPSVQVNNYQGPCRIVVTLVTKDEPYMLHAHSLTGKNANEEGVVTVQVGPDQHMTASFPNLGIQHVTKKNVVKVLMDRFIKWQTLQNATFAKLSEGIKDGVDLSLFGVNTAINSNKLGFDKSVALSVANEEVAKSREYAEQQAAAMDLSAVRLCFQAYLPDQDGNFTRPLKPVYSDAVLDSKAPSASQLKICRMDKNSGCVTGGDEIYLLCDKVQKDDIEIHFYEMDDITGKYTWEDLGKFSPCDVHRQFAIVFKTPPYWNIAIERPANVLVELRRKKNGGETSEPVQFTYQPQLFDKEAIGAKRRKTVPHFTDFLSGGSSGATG
# [3] = target: T3, GST-Co-NF-kB (Capsaspora owczarzaki, UniProt F1ARL5 200-546)
# T3 sequence: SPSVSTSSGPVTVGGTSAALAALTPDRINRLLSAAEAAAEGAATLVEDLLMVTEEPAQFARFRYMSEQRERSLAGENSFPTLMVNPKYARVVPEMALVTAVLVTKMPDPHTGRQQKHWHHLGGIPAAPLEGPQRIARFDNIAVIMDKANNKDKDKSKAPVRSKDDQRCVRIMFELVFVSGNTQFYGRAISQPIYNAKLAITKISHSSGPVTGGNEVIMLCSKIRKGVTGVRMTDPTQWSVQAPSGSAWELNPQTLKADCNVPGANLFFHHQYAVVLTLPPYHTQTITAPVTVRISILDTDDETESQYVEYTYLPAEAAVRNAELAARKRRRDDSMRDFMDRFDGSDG
# [4] = target: T4, GST-Dm-Relish (Drosophila melanogaster, UniProt Q94527 99-473)
# T4 sequence: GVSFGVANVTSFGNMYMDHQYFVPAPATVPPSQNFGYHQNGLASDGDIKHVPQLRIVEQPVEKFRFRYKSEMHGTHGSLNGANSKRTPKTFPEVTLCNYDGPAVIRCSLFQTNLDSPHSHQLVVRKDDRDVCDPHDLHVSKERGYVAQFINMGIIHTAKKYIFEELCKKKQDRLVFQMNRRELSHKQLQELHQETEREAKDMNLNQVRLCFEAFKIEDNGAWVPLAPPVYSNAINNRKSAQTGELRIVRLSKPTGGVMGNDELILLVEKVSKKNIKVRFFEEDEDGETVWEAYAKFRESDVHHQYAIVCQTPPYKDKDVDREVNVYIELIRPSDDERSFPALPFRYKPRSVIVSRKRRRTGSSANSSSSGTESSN
# [5] = target: T5, GST-Aq-NF-kB (Amphimedon queenslandica, UniProt A9Y5G7 2-389)
# T5 sequence: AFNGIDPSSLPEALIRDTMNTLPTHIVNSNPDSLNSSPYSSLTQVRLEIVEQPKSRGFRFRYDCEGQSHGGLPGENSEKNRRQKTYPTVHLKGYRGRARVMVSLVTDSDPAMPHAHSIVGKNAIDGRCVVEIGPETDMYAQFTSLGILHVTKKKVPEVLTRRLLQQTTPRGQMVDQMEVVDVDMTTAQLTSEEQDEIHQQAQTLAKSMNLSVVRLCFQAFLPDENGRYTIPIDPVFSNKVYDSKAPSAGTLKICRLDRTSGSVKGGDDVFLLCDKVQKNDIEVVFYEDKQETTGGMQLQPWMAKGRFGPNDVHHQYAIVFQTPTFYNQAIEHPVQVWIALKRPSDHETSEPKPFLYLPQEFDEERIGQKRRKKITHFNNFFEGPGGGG
Sequence,binding signal [1] [z-score],binding signal [2] [z-score],binding signal [3] [z-score],binding signal [4] [z-score],binding signal [5] [z-score]
CCGATTAACATCAAGGTTTTCCCTGATGTTAATCGGGTCTTGATTCGCTTGACGCTGCTG,4.36,5.34,4.71,5.1,5.65
CCGATTAACATCAGGAATACCCCTGATGTTAATCGGGTCTTGATTCGCTTGACGCTGCTG,6.59,6.44,4.14,6.46,6.92
CCGATTAACATCACAACCCCCCCTGATGTTAATCGGGTCTTGATTCGCTTGACGCTGCTG,5.55,3.59,3.83,6.16,4.6
CCGATTAACATCACATACTCCCCTGATGTTAATCGGGTCTTGATTCGCTTGACGCTGCTG,4.4,3.45,3.69,1.57,3.42
CCGATTAACATCAACCCCGTTTCTGATGTTAATCGGGTCTTGATTCGCTTGACGCTGCTG,1.51,1.29,1.63,1.65,2.24
CCGATTAACATCAACTAATTCCCTGATGTTAATCGGGTCTTGATTCGCTTGACGCTGCTG,2.18,4.19,3.13,1.91,3.44
CCGATTAACATCAGGGATATTTATGATGTTAATCGGGTCTTGATTCGCTTGACGCTGCTG,2.06,2.7,1.68,2.57,3.73
CCGATTAACATCAAATACTTCCCTGATGTTAATCGGGTCTTGATTCGCTTGACGCTGCTG,2.22,3.32,2.96,2.69,4.24
CCGATTAACATCACGGACTCCCCTGATGTTAATCGGGTCTTGATTCGCTTGACGCTGCTG,5.18,3.32,3.37,6.19,4.33
CCGATTAACATCAGGGGGATGTATGATGTTAATCGGGTCTTGATTCGCTTGACGCTGCTG,4.97,4.88,4.13,4.17,4.11
CCGATTAACATCACGTTATTCCCTGATGTTAATCGGGTCTTGATTCGCTTGACGCTGCTG,2.79,2.96,2.74,4.77,2.9
CCGATTAACATCAGGGGTAAAACTGATGTTAATCGGGTCTTGATTCGCTTGACGCTGCTG,2.3,1.97,6.26,1.85,2.73
CCGATTAACATCAATCGTCCCCCTGATGTTAATCGGGTCTTGATTCGCTTGACGCTGCTG,5.15,4.15,6.83,2.93,4.81
CCGATTAACATCAGGGAATTATATGATGTTAATCGGGTCTTGATTCGCTTGACGCTGCTG,4.16,6.68,4.16,3.26,6.69
CCGATTAACATCAGGGGAAGGACTGATGTTAATCGGGTCTTGATTCGCTTGACGCTGCTG,4.32,4.53,4.12,8.23,5.22
CCGATTAACATCAATATTTCCCATGATGTTAATCGGGTCTTGATTCGCTTGACGCTGCTG,2.29,3.85,5.1,1.61,3.82
CCGATTAACATCAAGTACTTCCCTGATGTTAATCGGGTCTTGATTCGCTTGACGCTGCTG,2.1,2.22,2.13,8.12,3.13
CCGATTAACATCACGTCCCCCCCTGATGTTAATCGGGTCTTGATTCGCTTGACGCTGCTG,6.32,4.27,5.34,4.38,4.49
CCGATTAACATCAGGGAAATAAATGATGTTAATCGGGTCTTGATTCGCTTGACGCTGCTG,2.39,4.44,4.38,2.1,4.44
CCGATTAACATCAGGTATTCCCATGATGTTAATCGGGTCTTGATTCGCTTGACGCTGCTG,3.43,2.67,2.14,7.54,4.66
CCGATTAACATCAAACTCTCCCCTGATGTTAATCGGGTCTTGATTCGCTTGACGCTGCTG,5.13,4.94,6.22,1.21,4.74
CCGATTAACATCACGGAGTTCCCTGATGTTAATCGGGTCTTGATTCGCTTGACGCTGCTG,2.6,1.63,1.53,5,4.63
CCGATTAACATCAGGAGATTCCCTGATGTTAATCGGGTCTTGATTCGCTTGACGCTGCTG,3.76,5.47,2.78,4.79,7.56
CCGATTAACATCAGGGAATCCACTGATGTTAATCGGGTCTTGATTCGCTTGACGCTGCTG,3.05,3.31,2.25,7.85,5.29
CCGATTAACATCACAGTACCCCCTGATGTTAATCGGGTCTTGATTCGCTTGACGCTGCTG,5.34,2.85,3.67,1.94,2.91
CCGATTAACATCAAATAGGGAATTGATGTTAATCGGGTCTTGATTCGCTTGACGCTGCTG,2.29,5.11,1.54,1.32,3.5
CCGATTAACATCAGGGAATGCCATGATGTTAATCGGGTCTTGATTCGCTTGACGCTGCTG,1.69,2.76,1.43,2.52,3.45
